Records with an inconclusive call do not appear. The source made the active and inactive calls. Rule for the calls, unless noted: active = hit-call score of the fitted dose curve at least 0.9, where 1 is the maximum; inactive = score below 0.9.
How the values were obtained:
[1] = ATG_PXRE_CIS: Attagene CIS-FACTORIAL HepG2 Assay for human Pregnane X Receptor Element (PXRE) (AID 2282957); conditions: HepG2 Attagene CIS-FACTORIAL PXRE reporter, mRNA; actives raise or lower the signal
Outline: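 Multiplexed cis-reporter assay in transiently transfected human HepG2 cells; 24 h chemical exposure. Reporter transcripts quantified by RT-PCR with fluorescent labeling and capillary electrophoresis.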

[2] = ATG_PPRE_CIS: Attagene CIS-FACTORIAL HepG2 Assay for human Peroxisome Proliferator-activated Response Element (PPRE) (AID 2282958); conditions: HepG2 PPRE cis-element reporter, Attagene transcription factor profiling; actives raise or lower the signal
Outline: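 HepG2, transient MRTU transfection (cis promoter elements, endogenous TFs). 24 h dosing. RNA → oligo(dT) RT → PCR → 6-FAM primer extension → HpaI digest → CE. Bidirectional fit vs DMSO.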

[3] = ATG_RORE_CIS: Attagene CIS-FACTORIAL HepG2 Assay for human RAR-related Orphan Receptor Element (RORE) (AID 2282959); conditions: HepG2 Attagene cis-factorial RORE reporter, mRNA; actives raise or lower the signal
Outline: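 Transient MRTU transfection of human HepG2 liver cells (FuGene 6); 24 h compound exposure; TriZol RNA, oligo(dT) RT, PCR, FAM labeling, HpaI cut, CE fragment analysis. DMSO = negative control/baseline.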

[4] = ATG_Sox_CIS: Attagene CIS-FACTORIAL HepG2 Assay for human SRY-box transcription factor (SOX) (AID 2282960); conditions: HepG2 Attagene cis-factorial SOX reporter, mRNA; actives raise or lower the signal
Outline: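 Endogenous factor activity in human liver HepG2 cells carrying transfected cis-regulated reporter units. RNA taken 24 h post-dose, reverse-transcribed, PCR-amplified and sized by capillary electrophoresis. Gain or loss of signal fitted relative to DMSO.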

[5] = molecular target: Transcription factor Sp1 (Homo sapiens) (UniProt P08047); assay: ATG_Sp1_CIS: Attagene CIS-FACTORIAL HepG2 Assay for human Specificity Protein 1 (Sp1) (AID 2282961); conditions: HepG2 Sp1 cis-reporter transcription, actives raise or lower the signal
Chain of Transcription factor Sp1 (Homo sapiens) (P08047 whole entry, looked up): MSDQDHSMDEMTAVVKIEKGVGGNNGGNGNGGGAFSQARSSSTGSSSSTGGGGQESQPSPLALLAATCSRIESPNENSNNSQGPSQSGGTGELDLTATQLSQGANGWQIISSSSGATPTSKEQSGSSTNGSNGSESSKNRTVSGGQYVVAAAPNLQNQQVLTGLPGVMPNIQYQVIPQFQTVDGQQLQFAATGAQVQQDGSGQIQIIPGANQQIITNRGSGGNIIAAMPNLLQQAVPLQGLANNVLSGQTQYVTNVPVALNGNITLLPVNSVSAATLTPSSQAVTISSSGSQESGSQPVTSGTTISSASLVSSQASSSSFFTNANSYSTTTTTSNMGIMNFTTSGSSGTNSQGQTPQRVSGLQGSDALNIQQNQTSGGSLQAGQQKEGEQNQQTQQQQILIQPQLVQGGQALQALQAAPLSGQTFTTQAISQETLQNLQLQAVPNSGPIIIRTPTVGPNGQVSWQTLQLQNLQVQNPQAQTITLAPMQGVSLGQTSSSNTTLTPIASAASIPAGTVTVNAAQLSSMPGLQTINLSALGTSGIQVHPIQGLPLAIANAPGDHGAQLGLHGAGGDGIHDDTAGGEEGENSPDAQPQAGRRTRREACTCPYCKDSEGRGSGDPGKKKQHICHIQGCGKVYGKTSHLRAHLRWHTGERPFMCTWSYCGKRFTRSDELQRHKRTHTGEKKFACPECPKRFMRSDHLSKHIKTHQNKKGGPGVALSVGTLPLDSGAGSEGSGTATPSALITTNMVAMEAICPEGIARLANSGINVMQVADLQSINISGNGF
Outline: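 Transient MRTU-transfected HepG2, 24 h compound exposure. Total RNA → oligo(dT) RT → PCR of reporter → 6-FAM primer extension → HpaI digest → CE. Endpoint fitted both directions vs DMSO.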

[6] = ATG_SREBP_CIS: Attagene CIS-FACTORIAL HepG2 Assay for human Sterol Regulatory Element Binding (SREBP) (AID 2282962); conditions: HepG2 Attagene cis-factorial SREBP reporter, mRNA; actives raise or lower the signal
Outline: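 Transfected HepG2 (cis-regulated reporter library, endogenous TFs) → compound 24 h → total RNA → oligo(dT) RT → reporter-specific PCR → FAM primer extension, HpaI cut → CE fluorescence. Fit bidirectional vs DMSO.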

[7] = molecular target: Signal transducer and activator of transcription 3 (Homo sapiens) (UniProt P40763); assay: ATG_STAT3_CIS: Attagene CIS-FACTORIAL HepG2 Assay for human Signal Transducer and Activator of Transcription 3 (STAT3) (AID 2282963); conditions: HepG2, Attagene cis-factorial STAT3 reporter transcription; actives raise or lower the signal
Chain of Signal transducer and activator of transcription 3 (Homo sapiens) (P40763 whole entry, looked up): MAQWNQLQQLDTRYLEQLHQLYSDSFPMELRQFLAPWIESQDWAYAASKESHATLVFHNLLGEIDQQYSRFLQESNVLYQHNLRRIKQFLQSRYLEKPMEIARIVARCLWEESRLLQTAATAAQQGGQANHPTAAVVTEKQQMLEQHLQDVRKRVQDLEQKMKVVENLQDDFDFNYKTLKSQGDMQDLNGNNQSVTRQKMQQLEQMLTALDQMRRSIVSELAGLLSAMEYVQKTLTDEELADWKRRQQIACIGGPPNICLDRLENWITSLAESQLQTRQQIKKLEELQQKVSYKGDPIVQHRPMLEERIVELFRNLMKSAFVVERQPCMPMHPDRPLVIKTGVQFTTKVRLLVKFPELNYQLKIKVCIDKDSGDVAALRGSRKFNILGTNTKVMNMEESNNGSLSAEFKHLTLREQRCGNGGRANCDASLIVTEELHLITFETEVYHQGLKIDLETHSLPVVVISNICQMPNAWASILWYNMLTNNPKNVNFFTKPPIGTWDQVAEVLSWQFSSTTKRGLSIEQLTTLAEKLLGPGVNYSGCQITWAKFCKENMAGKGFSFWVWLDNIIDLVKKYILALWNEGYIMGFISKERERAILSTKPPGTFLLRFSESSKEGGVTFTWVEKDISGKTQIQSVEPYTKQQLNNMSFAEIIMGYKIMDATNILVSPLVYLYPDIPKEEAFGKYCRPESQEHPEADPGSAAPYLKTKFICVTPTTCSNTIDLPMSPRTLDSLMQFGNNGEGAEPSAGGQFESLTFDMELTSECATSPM
Outline: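 HepG2 cells transiently transfected with cis-element-driven multiple reporter transcription units; after 24 h chemical exposure, reporter mRNA measured by RT-PCR, 6-FAM primer-extension labelling, HpaI digestion and capillary electrophoresis. Bidirectional fitting versus DMSO baseline.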

[8] = ATG_TA_CIS: Attagene CIS-FACTORIAL HepG2 Assay for human TA Basal Promoter (AID 2282964); conditions: HepG2 Attagene CIS-factorial TA basal promoter reporter; actives raise or lower the signal
Outline: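 Read-out: fluorescent reporter-transcript fragments resolved by capillary electrophoresis after RT-PCR and HpaI digestion. Source: HepG2 cells carrying transiently transfected multi-reporter cis constructs, treated 24 h. Endpoint fitted bidirectionally relative to DMSO.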

[9] = ATG_TAL_CIS: Attagene CIS-FACTORIAL HepG2 Assay for human TAL Basal Promoter (AID 2282966); conditions: HepG2 Attagene cis-factorial TAL promoter reporter; actives raise or lower the signal;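 note: background control endpoint measuring basal TAL promoter reporter mRNA not a specific factor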
Outline: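 Steps: transfect HepG2 with multiple reporter transcription units; dose 24 h; isolate RNA, reverse-transcribe, PCR-amplify, label with 6-FAM, digest with HpaI; resolve by capillary electrophoresis. Bidirectional fitting against DMSO baseline.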

[10] = ATG_TGFb_CIS: Attagene CIS-FACTORIAL HepG2 Assay for human Transforming Growth Factor (TGF) (AID 2282967); conditions: HepG2 Attagene CIS TGFb reporter, mRNA transcription; actives raise or lower the signal
Outline: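 Transient MRTU transfection of HepG2 (FuGene 6). Dose 24 h. TriZol RNA, oligo(dT) RT, PCR, 6-FAM primer extension, HpaI cut, CE. Bidirectional fit, DMSO = baseline.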

[11] = molecular target: X-box-binding protein 1 (Homo sapiens) (UniProt P17861); assay: ATG_Xbp1_CIS: Attagene CIS-FACTORIAL HepG2 Assay for human X-box Binding Protein 1 (XBP1) (AID 2282972); conditions: HepG2 XBP1 cis-element reporter, Attagene multiplex; actives raise or lower the signal
Chain of X-box-binding protein 1 (Homo sapiens) (P17861 whole entry, looked up): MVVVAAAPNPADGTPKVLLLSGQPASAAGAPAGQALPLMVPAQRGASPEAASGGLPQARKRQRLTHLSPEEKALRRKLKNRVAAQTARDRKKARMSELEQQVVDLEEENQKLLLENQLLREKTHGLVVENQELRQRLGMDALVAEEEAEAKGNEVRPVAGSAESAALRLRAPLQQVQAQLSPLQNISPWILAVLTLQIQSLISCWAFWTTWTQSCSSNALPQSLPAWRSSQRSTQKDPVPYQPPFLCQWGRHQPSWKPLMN
Outline: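 HepG2, transient MRTU transfection (cis-promoter driven), 24 h compound exposure. Total RNA → oligo(dT) RT → PCR → 6-FAM labeling → HpaI cut → CE. Bidirectional fit vs DMSO.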

[12] = ATG_M_19_TRANS: Attagene TRANS-FACTORIAL HepG2 Assay for M19 Transcription Factor (Internal Marker) (AID 2282974; active = hit-call score of the fitted dose curve at least 0.9, where 1 is the maximum); conditions: HepG2 Attagene TRANS-FACTORIAL M19 internal marker reporter
Outline: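 Fluorescence of 6-FAM-labelled reporter cDNA fragments, separated by capillary electrophoresis, served as the readout. These derived from HepG2 cells carrying transfected GAL4-UAS reporter units after 24 h dosing, with DMSO as negative control.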

[13] = ATG_GAL4_TRANS: Attagene TRANS-FACTORIAL HepG2 Assay for GAL4 (Internal Marker) (AID 2282976; active = hit-call score of the fitted dose curve at least 0.9, where 1 is the maximum); conditions: HepG2 Attagene TRANS GAL4 internal marker reporter
Outline: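 Liver HepG2 line bearing multiplexed GAL4-UAS reporter constructs; 24 h chemical treatment. Transcripts were quantified as fluorescent fragments on capillary electrophoresis after RT-PCR and HpaI cut, with activity fitted upward from DMSO.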

[14] = molecular target: Glucocorticoid receptor (Homo sapiens) (UniProt P04150); assay: ATG_GR_TRANS: Attagene TRANS-FACTORIAL HepG2 Assay for human Glucocorticoid Receptor (GR) (AID 2282978; active = hit-call score of the fitted dose curve at least 0.9, where 1 is the maximum;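 note: activators score as hits since higher reporter transcript over DMSO is fitted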); conditions: HepG2 Attagene TRANS GR reporter, mRNA transcription
Chain of Glucocorticoid receptor (Homo sapiens) (P04150 whole entry, looked up, the tested form may be a part): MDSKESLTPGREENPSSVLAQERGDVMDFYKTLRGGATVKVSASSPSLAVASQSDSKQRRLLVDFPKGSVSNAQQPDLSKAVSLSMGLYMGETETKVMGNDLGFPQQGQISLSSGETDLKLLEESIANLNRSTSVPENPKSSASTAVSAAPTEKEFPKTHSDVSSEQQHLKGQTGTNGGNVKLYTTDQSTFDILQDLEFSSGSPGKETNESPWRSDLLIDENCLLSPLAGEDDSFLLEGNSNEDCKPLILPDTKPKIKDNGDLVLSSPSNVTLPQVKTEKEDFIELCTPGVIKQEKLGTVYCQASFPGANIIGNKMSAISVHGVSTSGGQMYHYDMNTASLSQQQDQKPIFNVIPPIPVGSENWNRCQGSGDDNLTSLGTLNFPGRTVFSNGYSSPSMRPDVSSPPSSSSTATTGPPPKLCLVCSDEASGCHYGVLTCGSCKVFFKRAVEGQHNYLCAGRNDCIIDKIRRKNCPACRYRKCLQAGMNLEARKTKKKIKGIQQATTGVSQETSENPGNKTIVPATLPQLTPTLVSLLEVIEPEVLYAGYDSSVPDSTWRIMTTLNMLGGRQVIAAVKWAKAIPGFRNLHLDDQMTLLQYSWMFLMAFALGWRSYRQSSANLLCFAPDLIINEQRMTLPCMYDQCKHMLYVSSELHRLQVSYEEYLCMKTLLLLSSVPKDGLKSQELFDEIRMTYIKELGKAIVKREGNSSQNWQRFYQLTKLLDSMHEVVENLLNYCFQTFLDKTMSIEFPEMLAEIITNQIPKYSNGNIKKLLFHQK
Outline: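 Fluorescent capillary-electrophoresis quantitation of reporter mRNA is the readout, taken 24 h after dosing human HepG2 cells carrying transiently transfected GAL4-UAS reporter units activated by chimeric NR-GAL4 fusions; activity scored as induction over DMSO.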

[15] = ATG_VDRE_CIS: Attagene CIS-FACTORIAL HepG2 Assay for human Vitamin D Receptor Element (VDRE) (AID 2282968); conditions: HepG2 VDRE cis-reporter transcription, actives raise or lower the signal
Outline: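 HepG2 cells transiently transfected with cis-element reporter units, dosed 24 h; reporter mRNA measured by RT-PCR, 6-FAM labeling, HpaI digestion and capillary electrophoresis. Activity fitted bidirectionally against DMSO baseline.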

[16] = molecular target: Estrogen-related receptor gamma (Homo sapiens) (UniProt P62508); assay: ATG_ERRg_TRANS: Attagene TRANS-FACTORIAL HepG2 Assay for human Estrogen-Related Receptor gamma (ERRg) (AID 2282977; active = hit-call score of the fitted dose curve at least 0.9, where 1 is the maximum;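 note: hits increase reporter signal over DMSO so potencies reflect activators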); conditions: HepG2 Attagene TRANS reporter, ERRg transactivation
Chain of Estrogen-related receptor gamma (Homo sapiens) (P62508 whole entry, looked up, the tested form may be a part): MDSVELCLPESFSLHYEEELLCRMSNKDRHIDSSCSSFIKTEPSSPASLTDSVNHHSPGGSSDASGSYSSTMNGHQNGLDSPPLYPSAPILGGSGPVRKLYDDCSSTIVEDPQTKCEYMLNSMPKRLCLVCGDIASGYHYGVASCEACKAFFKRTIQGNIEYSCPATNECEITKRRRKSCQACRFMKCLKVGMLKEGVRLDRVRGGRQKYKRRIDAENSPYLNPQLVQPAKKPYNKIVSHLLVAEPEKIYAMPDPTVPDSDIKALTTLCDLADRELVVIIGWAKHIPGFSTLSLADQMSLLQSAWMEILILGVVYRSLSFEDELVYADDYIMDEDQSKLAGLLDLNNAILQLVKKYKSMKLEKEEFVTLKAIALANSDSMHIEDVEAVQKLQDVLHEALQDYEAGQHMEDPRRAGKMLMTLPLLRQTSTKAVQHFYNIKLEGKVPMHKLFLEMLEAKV
Outline: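 HepG2 cells transiently transfected with multiplexed GAL4-UAS reporter units and chimeric NR-Gal4 constructs were exposed to test chemicals for 24 h. Reporter mRNA was measured by RT-PCR, 6-FAM primer extension, HpaI digestion and capillary electrophoresis; gain-of-signal versus DMSO.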

[17] = molecular target: Nuclear receptor subfamily 1 group I member 3 (Homo sapiens) (UniProt Q14994); assay: ATG_CAR_TRANS: Attagene TRANS-FACTORIAL HepG2 Assay for human Constitutive Androstane Receptor (CAR) (AID 2282969; active = hit-call score of the fitted dose curve at least 0.9, where 1 is the maximum;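 note: activators raise reporter mRNA above DMSO so AC50 marks induction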); conditions: HepG2 Attagene TRANS-FACTORIAL CAR reporter
Chain of Nuclear receptor subfamily 1 group I member 3 (Homo sapiens) (Q14994 whole entry, looked up, the tested form may be a part): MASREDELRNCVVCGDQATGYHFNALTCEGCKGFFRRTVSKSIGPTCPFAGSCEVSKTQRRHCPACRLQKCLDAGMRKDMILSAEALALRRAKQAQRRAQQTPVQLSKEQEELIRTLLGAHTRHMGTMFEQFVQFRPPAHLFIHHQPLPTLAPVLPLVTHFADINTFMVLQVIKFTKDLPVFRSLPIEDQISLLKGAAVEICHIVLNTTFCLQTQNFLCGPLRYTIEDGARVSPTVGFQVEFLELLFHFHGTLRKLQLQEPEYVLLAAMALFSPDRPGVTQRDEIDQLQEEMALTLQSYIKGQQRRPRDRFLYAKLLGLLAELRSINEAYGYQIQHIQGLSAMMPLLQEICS
Outline: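 HepG2 cells transiently transfected with multiplexed GAL4-UAS reporter units expressing chimeric NR-Gal4 proteins; compound exposure 24 h. Reporter mRNA measured by RT-PCR, 6-FAM labelling, HpaI digestion and capillary electrophoresis; gain-of-signal fitted against DMSO baseline.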

[18] = molecular target: Steroid hormone receptor ERR1 (Homo sapiens) (UniProt P11474); assay: ATG_ERRa_TRANS: Attagene TRANS-FACTORIAL HepG2 Assay for human Estrogen-Related Receptor alpha (ERRa) (AID 2282971; active = hit-call score of the fitted dose curve at least 0.9, where 1 is the maximum); conditions: HepG2 Attagene TRANS reporter, ERRa transactivation
Chain of Steroid hormone receptor ERR1 (Homo sapiens) (P11474 whole entry, looked up, the tested form may be a part): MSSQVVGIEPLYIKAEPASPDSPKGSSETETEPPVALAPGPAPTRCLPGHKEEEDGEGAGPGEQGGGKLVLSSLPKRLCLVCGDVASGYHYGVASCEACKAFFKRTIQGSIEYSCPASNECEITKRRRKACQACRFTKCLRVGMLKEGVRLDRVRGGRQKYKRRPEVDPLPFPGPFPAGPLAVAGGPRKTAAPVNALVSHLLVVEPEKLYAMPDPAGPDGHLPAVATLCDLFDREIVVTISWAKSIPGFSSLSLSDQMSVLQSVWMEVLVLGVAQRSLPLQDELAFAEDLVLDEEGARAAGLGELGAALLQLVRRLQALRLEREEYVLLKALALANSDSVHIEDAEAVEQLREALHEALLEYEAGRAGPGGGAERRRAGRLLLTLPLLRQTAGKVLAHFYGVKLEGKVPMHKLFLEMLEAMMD
Outline: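 Signal gain relative to DMSO for an ERRa-Gal4 chimeric receptor, read as reporter mRNA by RT-PCR/capillary electrophoresis. Human HepG2 liver cells, transient multiplex reporter transfection, 24 h chemical exposure.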

[19] = molecular target: Estrogen receptor (Homo sapiens) (UniProt P03372); assay: ATG_ERa_TRANS: Attagene TRANS-FACTORIAL HepG2 Assay for human Estrogen Receptor alpha (ERa) (AID 2282970; active = hit-call score of the fitted dose curve at least 0.9, where 1 is the maximum); conditions: HepG2 Attagene TRANS ERa GAL4 reporter, mRNA
Chain of Estrogen receptor (Homo sapiens) (P03372 whole entry, looked up, the tested form may be a part): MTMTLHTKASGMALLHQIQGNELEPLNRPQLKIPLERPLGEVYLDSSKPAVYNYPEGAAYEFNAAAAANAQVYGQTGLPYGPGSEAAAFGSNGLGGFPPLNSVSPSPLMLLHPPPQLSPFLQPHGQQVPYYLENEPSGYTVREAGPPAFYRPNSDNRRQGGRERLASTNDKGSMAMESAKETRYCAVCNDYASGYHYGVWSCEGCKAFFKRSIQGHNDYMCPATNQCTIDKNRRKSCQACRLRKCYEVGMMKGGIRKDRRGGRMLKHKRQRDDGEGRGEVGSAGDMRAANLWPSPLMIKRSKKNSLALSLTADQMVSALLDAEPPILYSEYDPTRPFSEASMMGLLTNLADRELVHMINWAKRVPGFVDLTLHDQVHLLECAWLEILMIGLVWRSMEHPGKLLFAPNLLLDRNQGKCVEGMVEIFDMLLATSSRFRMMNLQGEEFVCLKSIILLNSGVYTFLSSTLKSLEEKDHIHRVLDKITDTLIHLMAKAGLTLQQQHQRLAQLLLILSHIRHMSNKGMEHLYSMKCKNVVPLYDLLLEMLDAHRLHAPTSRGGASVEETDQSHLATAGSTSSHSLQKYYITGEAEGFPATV
Outline: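 Multiplexed cell-based reporter format in HepG2: chimeric ERa-Gal4 protein drives GAL4-UAS reporter transcription. Fluorescent reporter mRNA quantified by capillary electrophoresis 24 hours after dosing; endpoint fitted as signal gain against DMSO.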

Measured: AC50

Cn1cc(-c2ccccc2)c(=O)c(-c2cccc(C(F)(F)F)c2)c1
active: [1] 4.31 µM
not listed: [15] | [16] | [17] | [18] | [19]
inactive: all other assays above

CC(C)(O)c1cnn2c(-c3ccc(F)c(-c4c(F)cccc4C#N)c3)cnc2n1
active: [1] 0.137 µM | [8] 13.1 µM | [15] 0.538 µM
not listed: [13] | [17] | [18] | [19]
inactive: all other assays above

Clc1ccccc1Cl
not listed: [12] | [13] | [16] | [17] | [18] | [19]
inactive: all other assays above

OCCCl
not listed: [12] | [16] | [18] | [19]
inactive: all other assays above

Clc1ccc(C(c2ccc(Cl)cc2)C(Cl)(Cl)Cl)cc1
active: [1] 4.13 µM | [5] 100 µM
not listed: [16] | [17] | [19]
inactive: all other assays above

Clc1ccc(Cl)c(Cl)c1
active: [1] 58.4 µM
not listed: [12] | [14] | [16] | [17] | [19]
inactive: all other assays above

COC(=O)Nc1nc2ccccc2[nH]1
not listed: [13] | [14] | [16] | [18] | [19]
inactive: all other assays above

Cc1cc(N=Nc2ccccc2C)ccc1N
active: [1] 13.9 µM | [2] 26.4 µM | [3] 23 µM | [8] 19 µM | [15] 22.9 µM | [11] 19.3 µM
not listed: [13] | [19]
inactive: all other assays above

N#CC(Br)Br
not listed: [12] | [15] | [16] | [18]
inactive: all other assays above

Clc1ccc(C(c2ccc(Cl)cc2)C(Cl)Cl)cc1
active: [1] 8.73 µM | [5] 59.8 µM | [6] 56.4 µM | [15] 15.7 µM | [19] 16.2 µM | [11] 56.2 µM
not listed: [16] | [18]
inactive: all other assays above

CN(C)C(=O)Nc1ccc(Cl)cc1
not listed: [12] | [14] | [16] | [17] | [18] | [19]
inactive: all other assays above

CC(O)CCO (configuration not stated)
active: [1] 27 µM
not listed: [12] | [13] | [14] | [16] | [18] | [19]
inactive: all other assays above

CCOC(=O)[C@]1(c2ccccc2)Oc2ccccc2[C@@H]1N
active: [1] 9.53 µM | [2] 13.8 µM | [3] 33 µM | [4] 50.3 µM | [5] 49.6 µM | [6] 12.3 µM | [8] 33 µM | [9] 61.8 µM | [10] 15.6 µM | [15] 15.8 µM | [11] 41.9 µM
inactive: [7] | [17] | [12] | [14]

CCCCCCCCn1sccc1=O
active: [1] 18.5 µM | [4] 18.4 µM | [5] 17 µM | [6] 14.8 µM | [15] 16.7 µM | [19] 16.9 µM | [11] 16.5 µM
not listed: [14] | [17] | [18]
inactive: all other assays above

O=C(N[C@H](c1ccccc1)[C@@H]1CN2CCC1CC2)c1c(Cl)ccc(C(F)(F)F)c1Cl
active: [1] 0.458 µM | [6] 5.4 µM
not listed: [12] | [13] | [14] | [17] | [19]
inactive: all other assays above

[O-][Cl+]O
not listed: [14] | [16] | [17]
inactive: all other assays above

O=C1CCCO1
not listed: [12] | [14] | [18] | [19]
inactive: all other assays above

From PubChem BioAssay (EPA / NIEHS)
